TLR9-MyD88 inh: inhibitors of TLR9-MyD88 association in cells, primary screen, cell-based, CHO, BLA complementation, fluorescence; Toll-like receptor 9 (Homo sapiens) + Myeloid differentiation primary response protein …; CCF4 FRET ratio; inhibition, % at 4.98 µM; 340,000 tested, 0.21% active; AID 504734, 2011;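 active = inhibition above the mean over all tested compounds plus 3 SD, cut at about 21% in these data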;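 also: 0% = DMSO only wells and 100% = clavulanate BLA inhibitor control wells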
TLR4 MyD88 comp: inhibitors of TLR4-MyD88 association in cells, primary screen, cell-based, HeLa CL3-4, BLA complementation, FRET ratio | Toll-like receptor 4 (Homo sapiens) + Myeloid differentiation primary response protein … | HeLa CL3-4 TLR4/MyD88 BLA complementation | inhibition, % at 8.4 µM | 200,000 tested, 0.18% active; in the data active = inhibition above about 25%;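 also: 0% = vehicle and 100% = reference inhibitor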
Myeloid diff MLP: induction of myeloid progenitor differentiation, primary screen, cell-based, flow cytometry, MLPCN library; ER-HoxA9 myeloid progenitors, lysozyme-GFP differentiation; calls only at 10 µM; 360,000 tested, 1% active; AID 624256, 2012;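 active = normalized GFP-positive differentiation at or above the plate's own cutoff, the solvent-only control mean plus 3 SD; inconclusive = no clear call, values can overlap the other calls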;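 also: cells exposed to compound for four days before flow analysis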
NOD2 RIPK2 PPI: NOD2-RIPK2 binding disruptors in cells, primary screen, fluorescence, CHO cells, BLA complementation; Receptor-interacting serine/threonine-protein kinase 2 (Homo sapiens), O43353; 360,000 tested, 0.38% active; inhibition, % at 4.98 µM; CCF4 ratio; in the data active = inhibition above about 21%;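 also: 0% = vehicle only and 100% = reference blocker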
ABCB6 inh MLPCN: ABCB6 transporter inhibitors, primary screen, K562-ABCB6 cells, flow cytometry, MLPCN library; fluorescence ratio to DMSO, % at 10 µM; ATP-binding cassette sub-family B member 6 (Homo sapiens), Q9NP58; AID 602162, 2011; K562-ABCB6 porphyrin accumulation, 1 h; hits give low values; 360,000 tested, 0.19% active;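 active = fluorescence ratio to DMSO below 75%, the collection mean minus 3 SD; inconclusive = too few cells collected in the well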;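 also: signal is porphyrin accumulated inside mitochondria; 100% equals median channel fluorescence of DMSO control wells; lower ratio means ABCB6 inhibition with less porphyrin fluorescence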
NOD2-RIPK2 conf: NOD2-RIPK2 binding disruptors, retest, confirmation, fluorescence, CHO cells, BLA complementation, triplicate; shares compounds with NOD2 RIPK2 PPI; CCF4 FRET; inhibition, % at 4.98 µM; 1,200 tested, 70% active; AID 624370, 2012;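 active = mean inhibition across replicates above a set limit taken from the earlier primary screen, cut at about 21% in these data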;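 also: 0% = DMSO-only wells and the high end = clavulanate BLA-blocked wells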
BLA counter: hits BLA reporter in NOD2-RIPK2 inhibitor counterscreen; shares compounds with NOD2 RIPK2 PPI; CHO BLA reporter, CCF4 FRET ratio; inhibition, % at 4.98 µM; 1,200 tested, 57% active; AID 624371;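 active = mean inhibition above the low-control mean inhibition plus three low-control SD, cut at about 11% in these data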;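 also: 0% = DMSO only wells and 100% = clavulanate high control wells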
* = called active by the depositor; i = inactive; ? = inconclusive; · = not tested or not shown. This is a sample that favours compounds with a hit; in the whole collection about 1.7% have one here.

SMILES	TLR9-MyD88 inh	TLR4 MyD88 comp	Myeloid diff MLP	NOD2 RIPK2 PPI	ABCB6 inh MLPCN	NOD2-RIPK2 conf	BLA counter
CCC(C)NC(=O)CNC(=S)N(Cc1ccccc1F)C1CCCCC1 (centres undefined)	8	-1	·	3	97	·	·
Cc1cc(C)n2nc(SCc3c(F)cccc3Cl)nc2n1	-15	·	i	-10	89	·	·
Cc1ccc(NC(=O)CN(C)C(=O)CSc2nc3ccccc3c(=O)n2Cc2ccco2)cc1	11	11	i	21*	90	17	16*
CC(=O)Nc1cccc(-c2ccnc3c2CC(C)(C(=O)NCc2ccncc2)O3)c1 (centres undefined)	·	·	i	21*	111	4	-1
COc1cc(OC)c2c3c(c(C4CCCCC4)nc2c1)CCC3	-7	·	i	-13	97	·	·
O=c1oc2cc(O)ccc2cc1-c1ccccc1	8	·	i	23*	99	28*	40*
CCN1C(=O)c2cccc3c(S(=O)(=O)N(C)C)ccc1c23	-2	·	i	7	95	·	·
CC(C)(C)c1nc2c(C#N)c(-c3ccc(Cl)cc3)ccn2n1	2	1	i	24*	90	2	-2
Cc1ccc2nc(N(CCN(C)C)C(=O)/C=C/c3cccs3)sc2c1	16	-15	i	22*	94	32*	25*
Cn1nc(N2CCN(S(=O)(=O)c3ccccc3)CC2)c(=O)n(C)c1=O	2	·	i	-6	101	·	·
Cc1cc2c(SCC(=O)N3CCN(c4ccccc4)CC3)ncnc2s1	-5	·	i	-2	96	·	·
Cn1ccnc1Sc1cc(NCCCO)c([N+](=O)[O-])c2nonc12	13	4	i	27*	97	31*	8
COc1ccc(OC)c2sc(N(CCN(C)C)C(=O)/C=C/c3cccs3)nc12	-13	·	?	21*	93	38*	8
CC1(C(=O)Nc2ccc3[nH]ncc3c2)CCN1C(=O)CC(c1ccccc1)c1ccccc1 (centres undefined)	·	·	i	-11	101	·	·
O=C(c1ccccc1)c1sc(Nc2ccc3c(c2)OCO3)nc1-c1ccccc1	·	·	i	21*	96	20	26*
COC(=O)c1ccc2c(c1)C(C)(C)C(/C=C/c1ccc(O)cc1)=[N+]2C	16	-5	·	26*	906	71*	-5
Cc1ccc(NC(=O)CN(C)C(=O)COC(=O)c2ccc(NC(=O)CC#N)cc2)cc1	7	·	i	3	98	·	·
O=[N+]([O-])c1cccc(CN2CCCCCC2)c1	4	·	i	-4	93	·	·
CC(C)(C)NCC(=Cc1ccccc1)C(=O)c1ccccc1	-2	·	?	27*	93	24*	3
CC[C@@H]1Cc2[nH][nH]c(=O)c2[C@@H](c2ccc(Cl)cc2)O1	·	·	i	-16	97	·	·
CC[C@@H](C)[C@H](NC(=O)OC(C)(C)C)c1nnc(S(=O)(=O)Cc2cc(C)ccc2C)o1	-2	11	i	59*	100	53*	-4
CCN1/C(=C/C(C)=O)Sc2ccc(OC)cc21	9	-3	i	6	99	·	·
Cc1ccc(S(=O)(=O)Nc2ccccc2CNC2CCCCC2)cc1	-8	4	i	-1	90	·	·
CCN1C(=O)[C@H]2[C@@H](c3ccc(C)cc3)N[C@]3(CCCN(CCC(C)C)C3=O)[C@H]2C1=O	-5	·	i	-1	97	·	·
O=C(NN=Cc1c(O)ccc2ccccc12)c1ccncc1	19	·	·	28*	106	27*	21*
SMILES	TLR9-MyD88 inh	TLR4 MyD88 comp	Myeloid diff MLP	NOD2 RIPK2 PPI	ABCB6 inh MLPCN	NOD2-RIPK2 conf	BLA counter
CC(C)C(=O)N1CCN(c2ccc(NC(=O)c3ccc([N+](=O)[O-])o3)cc2Cl)CC1	6	17	·	26*	107	23*	8
COc1ccc(OC)c(C2C(C(=O)c3ccco3)=C(O)C(=O)N2CC2CCCO2)c1 (centres undefined)	7	·	i	21*	97	1	0
CSc1nc2ccc(NC(=O)CS(=O)(=O)c3ccccc3)cc2s1	7	·	i	-5	100	·	·
CC(C)(C)OC(=O)N[C@@H](Cc1ccccc1)c1nnc(S(=O)(=O)Cc2cccc(F)c2)o1	·	11	·	·	·	·	·
N#Cc1cc(C(=O)c2ccccc2O)cn(-c2nccs2)c1=O	11	-1	i	2	93	·	·
NS(=O)(=O)c1ccc(NS(=O)(=O)c2ccc(NC(=O)c3ccc(-c4ccccc4)cc3)cc2)cc1	3	-7	i	24*	96	23*	28*
CN(C)CC(C(=O)c1ccccc1)c1ccccc1 (centres undefined)	-3	23	?	23*	96	13	-2
O=C(Cc1csc(Nc2nc(=S)[nH]c3ccccc23)n1)NCCCN1CCN(c2ccccc2F)CC1	20	6	i	47*	77	46*	54*
COC(=O)C1=C(C)OC(N)=C(C#N)C1c1ccccc1F (centres undefined)	-6	10	i	-10	98	·	·
O=C(CSc1ncn[nH]1)NCc1ccc(Cl)cc1	-13	·	i	-8	96	·	·
O=C1c2cccc3cc([N+](=O)[O-])cc(c23)C(=O)N1CC1CCCO1 (centres undefined)	9	·	·	24*	95	21	10
COc1ccccc1OCCNC(=O)c1ccc(S(=O)(=O)N(C)C)cc1	2	-7	i	-5	92	·	·
O=C(CC(=O)N/N=C\c1ccccc1)NCCc1ccccc1	14	·	i	22*	88	2	1
Cc1ccc(C2C=C(c3ccccc3)Nc3nc(N4C(=O)CCC4=O)nn32)cc1 (centres undefined)	·	23	i	45*	100	33*	35*
CCOCCCNC(=O)/C(C#N)=C/c1ccc([N+](=O)[O-])o1	20	24	?	26*	144	54*	27*
COc1c(O)c(=O)n2c3ccccc3c3ccnc1c32	18	·	i	26*	106	21	18*
COc1ccc(N=C2CC(C)(C)CC(=O)/C2=C(/O)c2ccccc2)cc1	-2	-6	i	-4	91	·	·
CN(C)c1ncnc2c1nnn2C1OC(CO)C(O)C1O (centres undefined)	5	·	?	9	104	·	·

Assay outcomes: PubChem, several laboratories
